# Screens from PubChem.
# IL-1B inflam inh: inflammasome signaling inhibition, IL-1 beta readout | AID 743279 | activity change, % at 57.5 µM | actives 4.7% (n = 360,000) | THP-1 LPS/ATP IL-1B secretion, AlphaLISA, 16 h; hits give low values; in the data active means activity change below about -50%; inconclusive means mostly about -30% to -49%; further: on the % scale 0 is the no-effect control and ±100 the full control effect
#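 Secreted IL-1B measured by AlphaLISA bead assay after 16 h compound exposure of THP-1 cells; compounds (final up to 57.5 uM) added 1 h before LPS (250 ng/mL) and ATP (1.25 mM) stimulation; lower signal means less secretion.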
# ATXN2 expr inh: ATXN2 expression inhibition | Potency, µM (doses to about 57 µM), for inactives: at the top dose activity change, negative = inhibition, usual class: inhibitors | AID 1745845 | actives 0.72% (n = 360,000) | HEK-293 ATXN2-luciferase reporter, luminescence, 24 h; further: potency means the concentration at half of the fitted maximal effect; on the % scale 0 is the no-effect control and ±100 the full control effect; nearly all actives have a fitted effect of over 55% in size
#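 ATXN2-luciferase reporter cells (luciferase flanked by upstream and downstream ATXN2 gene portions) were treated 24 h at 37 °C with compounds at up to 57 uM. SteadyGlo luminescence gave expression; GF-AFC fluorescence gave viability.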
# ATXN viability: viability counter-screen for ATXN expression inhibitors | S2 cells (HEK-293 line with an ATXN2-luciferase reporter) viability, CellTiter-Fluor protease fluorescence, 24 h | Potency, µM (series often up to 56.7 µM), hits mostly cytotoxic | actives 0.49% (n = 400,000); further: potency means the concentration at half of the fitted maximal effect; nearly all actives have a fitted effect of over 40% in size
# USP2a block: inhibitors of human ubiquitin-specific protease USP2a | Potency, µM (titrated, usually from 38.3 µM), without a hit: top-dose activity change, negative = inhibition, most hits filed as inhibitors | actives 0.01% (n = 330,000) | O75604 | USP2 core, Ub-CHOP2 coupled fluorogenic reporter, 485/531 | AID 463254;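 further: potency means the concentration at half of the fitted maximal effect; plate controls were DMSO wells for no effect and full inhibition by NEM control for full effect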
#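 Deubiquitinase activity read as fluorescence (485/531 nm) after Ub-CHOP2 cleavage activates the enterokinase reporter on its substrate; USP2 core 10nM, Ub-CHOP2 and substrate 25nM each, 30min compound preincubation then 60min RT; data normalized to NEM, curves fitted.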
# USP1 inh: USP1/UAF1 (human) deubiquitinase inhibition. actives 0.23% (n = 390,000). recombinant USP1/UAF1, Ub-Rhodamine cleavage fluorescence. AID 743255. Potency, µM (highest dose often 57.1 µM), for the others: top-dose activity change, negative = inhibition, actives largely listed as inhibitors; further: potency means the concentration at half of the fitted maximal effect; on the % scale 0 is the no-effect control and ±100 the full control effect; nearly all actives have a fitted effect of over 60% in size
# Target sequence (O94782 whole entry, looked up): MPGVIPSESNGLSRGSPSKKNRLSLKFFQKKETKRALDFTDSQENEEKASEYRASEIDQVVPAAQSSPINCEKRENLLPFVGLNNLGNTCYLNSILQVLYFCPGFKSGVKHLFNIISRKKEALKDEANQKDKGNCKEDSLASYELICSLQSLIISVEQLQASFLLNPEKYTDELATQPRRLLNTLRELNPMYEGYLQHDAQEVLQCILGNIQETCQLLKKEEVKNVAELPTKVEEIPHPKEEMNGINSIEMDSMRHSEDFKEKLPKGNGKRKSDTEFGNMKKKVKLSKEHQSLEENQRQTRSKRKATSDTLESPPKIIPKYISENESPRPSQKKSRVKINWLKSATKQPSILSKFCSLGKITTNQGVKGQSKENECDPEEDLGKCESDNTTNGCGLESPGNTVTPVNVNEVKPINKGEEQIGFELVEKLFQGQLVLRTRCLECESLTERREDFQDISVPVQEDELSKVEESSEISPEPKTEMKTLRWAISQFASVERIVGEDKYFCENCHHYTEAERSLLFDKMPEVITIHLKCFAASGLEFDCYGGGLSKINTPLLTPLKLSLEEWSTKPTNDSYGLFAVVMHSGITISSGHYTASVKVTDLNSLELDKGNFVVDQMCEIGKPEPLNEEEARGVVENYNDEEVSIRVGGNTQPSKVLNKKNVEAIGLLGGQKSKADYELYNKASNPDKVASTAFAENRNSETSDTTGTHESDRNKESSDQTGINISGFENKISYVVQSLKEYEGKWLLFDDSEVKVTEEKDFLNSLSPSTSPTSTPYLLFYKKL
#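 High-throughput fluorogenic screen: 1nM USP1/UAF1 complex, Ub-Rho substrate 150nM final, 50mM HEPES pH 7.8 with 0.5mM EDTA, 0.1 mg/ml BSA, 1mM TCEP and 0.01% Tween-20.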
# * = called active by the depositor; i = inactive; ? = inconclusive; nt = no result given; ! = not confirmed by another sample; [ ] = remark or other dose. Rows were chosen to be rich in hits. Some 4.8% of all compounds tested hit in one or more screens of this group. Unless noted, the call rests on the fitted dose curve; in most records, active means well fitted curve in the direction sought with a large enough effect; inconclusive means small, poorly fitted or top-dose-only effect, or another doubt; inactive means no such curve, though single readings can be large; an effect the other way counts as inactive or inconclusive.
SMILES,IL-1B inflam inh,ATXN2 expr inh,ATXN viability,USP2a block,USP1 inh
Cc1ccc(C(=O)NS(=O)(=O)c2ccc(C)cc2)cc1,13.9,1.7%,i,1.7%,-12.1%
Cc1ccc(-c2c[n+](CC(=O)Nc3ccc(C)cc3C)c3n2CCC3)cc1,-72.6*,17.0%,i,3.0%,8.3%
O=C(CN1CCCCC1)Nc1cc(S(=O)(=O)N2CCOCC2)ccc1N1CCCC1,-10.8,nt,?,-7.0%,-6.7%
O=C(O)c1cccc(-c2nc3ccccc3[nH]2)c1,10.7,14.1µM*,i,0.3%,4.7%
COc1cc(-c2nc(CCNC(=O)c3ccco3)cs2)cc(OC)c1OC,0.0,-6.7%,i,2.5%,-15.8%
CCN(CC)CCn1c2c(c(SCC(=O)Nc3cccc4ccccc34)nc1=O)CCCC2,-65.6*,10.0%,i,3.3%,-1.5%
CCOC(=O)N1CCC(N(CCOC)C(=O)Nc2ccc(Cl)c(Cl)c2)CC1,-62.8*,?,i,1.9%,-29.3%
Cc1cc(O)c(CN2CCN(S(=O)(=O)c3cccs3)CC2)cc1C(C)C,16.3,-22.2%,i,-1.3%,-9.6%
CCCN(Cc1nc2cc(Cl)ccc2c(=O)[nH]1)C(=O)c1ccc(S(=O)(=O)N2CCCC2)cc1,-20.3,nt,?,-0.1%,-23.5%
CC(=O)NC(CC(C)C)C(=O)NC(Cc1ccccc1)C(=O)CCl (centres undefined),-98.1*,5.8%,nt,nt,-11.0%
Nc1ncnc2c1nc(-c1ccccc1)n2C1OC(CO)C(O)C1O (centres undefined),-50.4*,8.5%,i,nt,nt
COc1ccc(Cn2cc(Cn3c4ccccc4c(=O)n3C(C)C)nn2)cc1,14.3,5.8%,i,nt,nt
CCOC(=O)C1=C(C)NC(SC)=NC1c1ccc(OC)cc1 (centres undefined),-50.4*,4.7%,i,2.6%,-17.2%
CN(C)C(CNC(C(=O)Nc1ccc(F)cc1)c1ccccc1)c1ccccc1 (centres undefined),-80.3*,-4.5%,i,3.3%,?
C=CCN1C(=O)c2ccc(C(=O)N3CCC(C(N)=O)CC3)cc2C1=O,5.4,-3.7%,i,0.9%,-8.0%
COc1ccc(CNC(=O)COC(=O)[C@H](Cc2c[nH]c3ccccc23)NC(=O)c2cccs2)cc1,-92.6*,1.1%,i,-0.1%,-8.5%
CC1(C(=O)NS(=O)(=O)Cc2cccc(Cl)c2)CCN1C(=O)C1CCCCC1 (centres undefined),28.2,4.4%,i,nt,nt
COc1ccc(Cl)cc1N(CC(=O)NCCSCc1ccccc1)S(C)(=O)=O,-18.6,3.1%,i,2.6%,-10.8%
COC(=O)c1ccc(NC2=C(Cl)C(=O)OC2OC(=O)c2ccccc2)cc1 (centres undefined),-11.1,3.9%[11.3 µM],i,-1.0%,-20.7%
CCOCN(C(=O)Cn1c(COC)nc2ccccc21)c1c(C)cccc1CC,-5.3,0.8%,?,3.0%,-3.9%
O=C1OC(c2ccccc2)(c2cc(Br)ccc2O)c2ccccc21 (centres undefined),-91.5*,?,nt,nt,-13.7%
COc1cc(C#N)ccc1OCC(=O)Nc1ccc(C)c(S(=O)(=O)N2CCOCC2)c1,-23.9,nt,i,0.6%,-1.2%
COc1ccc(C(=O)N/N=C\C(C)=C\c2ccccc2)cc1OC,-94.4*,-19.0%,i,nt,0.2%
COc1ccc(NC(=O)C2CCCN(S(=O)(=O)c3ccc4c(c3)CCCC(=O)N4)C2)c(OC)c1 (centres undefined),nt,1.9%,?,nt,-23.2%
Cc1[nH]c2ccccc2c1CCN(Cc1cccnc1)C(=S)Nc1cccc(F)c1,-70.2*,-13.4%,i,0.4%,-7.7%
SMILES,IL-1B inflam inh,ATXN2 expr inh,ATXN viability,USP2a block,USP1 inh
CC1CC(C)(C)Nc2ccc(N=O)cc21 (centres undefined),-105.3*,nt,?,1.9%,-20.7%
COc1ccc(N(C)S(=O)(=O)c2cccc(C(=O)N3CCN(Cc4ccc5c(c4)OCO5)CC3)c2)cc1,-68.4*,-21.7%,i,0.5%,-6.0%
O=C(CSc1ccc([N+](=O)[O-])cc1)Nc1cccc(S(=O)(=O)N2CCOCC2)c1,-67.5*,-1.8%,?,4.0%,-20.5%
CCCc1cc(=O)oc2cc(OCC(=O)NCC(O)c3ccccc3)ccc12 (centres undefined),-3.9,nt,i,0.2%,-21.0%
COc1ccccc1NC(=S)N(Cc1cccs1)C1CCCC1,-62.5*,0.7%,i,-1.8%,-5.7%
CCN(CC)S(=O)(=O)c1ccc(Cl)c(C(=O)Nc2nncs2)c1,22.6,2.6%,i,1.9%,6.0%
COc1cc(-c2nc(S(=O)(=O)c3ccc(C)cc3)c(N(C)C)o2)cc(OC)c1OC,-50.7*,-4.6%,i,0.2%,-7.7%
COc1cc(NC(=O)c2ccccc2F)c(OC)cc1NC(=O)CN1CCCCC1,-57.5*,-8.4%,i,3.5%,?
O=C(c1ccc(Cl)c([N+](=O)[O-])c1)N1CCN(Cc2ccc3c(c2)OCO3)CC1,-75.6*,?,i,-1.3%,-4.7%
O=C(c1ccco1)N(Cc1ccco1)c1ccc(O)cc1,-105.8*,3.8%,?,1.0%,-18.0%
CCOC(=O)/C=C/C(=O)Nc1ccc(S(=O)(=O)N2CCc3ccccc32)cc1,?,?,i,-1.1%,-8.0%
O=C(Nc1ccc2c(c1)Cc1cc([N+](=O)[O-])ccc1-2)C(F)(F)F,-7.9,-14.4%,i,nt,-5.0%
O=C(/C=C/c1cc(Br)ccc1O)c1ccco1,-71.4*,?,nt,7.7%,?
CCCCc1ccc(NC(=O)CSc2nc(=O)n(CCN(CC)CC)c3c2CCCC3)cc1,-78.2*,?,nt,0.3%,-3.2%
Cc1c(C(=O)NN2CCCCC2)nn(-c2ccc(Cl)cc2Cl)c1-c1ccc(Cl)cc1,nt,?,i,nt,nt
CCc1nc2ccc(C(=O)NCCc3ccccn3)cn2c1N(CC)Cc1cccc(Br)c1,-23.1,?,?,nt,nt
COc1ccccc1NC(=O)COc1ccc(Br)cc1CNC1CCCC1,-86.1*,-34.6%,?,8.9%,-20.8%
CC(C)CCN(C(=O)c1ccccn1)c1c(N)n(Cc2ccccc2)c(=O)[nH]c1=O,18.6,-1.6%,i,-0.5%,-8.7%
Cc1cc(N2CCCC2)nc(SCC(=O)c2ccccc2)n1,-16.9,29.9%,?,0.8%,-6.0%
COc1ccc(-c2csc(N(Cc3ccco3)C(=O)c3cccs3)n2)cc1,0.0,nt,i,-5.4%,-10.1%
CC(C)CN(C(=O)CCC(=O)OCc1ccc(Cl)cc1Cl)c1c(N)n(CC(C)C)c(=O)[nH]c1=O,-9.6,-8.5%,?,-0.1%,-18.0%
COc1ccc2c(c1)OC(C)CN(CCNC(=O)c1cccc(N3CCNC3=O)c1)C2 (centres undefined),nt,nt,i,nt,nt
C[C@@H](Oc1ccc2[nH]nc(C=Cc3cnn(CCO)c3)c2c1)c1c(Cl)cncc1Cl,nt,21.7µM*,nt,nt,nt
